Reference: PubChem BioAssay
Where “and” joins values, the source holds several entries; their conditions need not be identical. Equal values may be shown once. Calls of active or inactive are those of the source.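 How the source made its calls, unless noted: active means inhibition at or above 50% relative to wild type and mutant plate controls; inactive means inhibition below 50%.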

Key:
[1] = inhibitors of TNFa-induced NFkB p65 translocation, primary screen, imaging, HUVEC, MLSMR starter and 10KST1 sets (AID 438;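 active means inhibition above 20% together with a positive visual image hit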;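 further: compound added about 3h40 before a 20 min TNFalpha stimulation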;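 on inhibition: signal is the nuclear over cytoplasmic p65 intensity ratio per well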); details: HUVEC TNFa-induced p65 nuclear translocation; cell count: measured here: nuclei count (cytotoxicity indicator), at 2.08 µM; inhibition: at 2 µM, stronger effect = higher value, 0% TNFa-plus-vehicle, 100% no-TNFa wells
[2] = reduction of polyQ htt aggregates in cells – imaging, exon1htt(103Q)mCFP cells, high-content imaging, primary screen (AID 483;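 active means visual image review flags a hit and inhibition of aggregation exceeds 20%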;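 further: compound exposure lasted 3 days before fixation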;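 on nuclei count: percent of the per-plate median nuclei count of sample wells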); details: exon1htt(103Q)mCFP cell line, aggregate imaging, at 2 µM; inhibition of aggregation: stronger effect = higher value; nuclei count: measured here: cell count, toxicity
[3] = endothelial E-selectin expression blockers – imaging, HUVEC, immunofluorescence, MLSMR starter and 10KST1 sets, primary screen (AID 487;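 active means visually confirmed hit in the image check and inhibition above 20%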;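 on inhibition: signal is fraction of cell area covered by stained E-selectin grains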;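 on nuclei count: 100% = median nuclei count of all wells on the same plate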); details: HUVEC TNFalpha-induced E-selectin immunofluorescence imaging, at 2 µM; inhibition: stronger effect = higher value; nuclei count: measured here: cell number, toxicity
[4] = Primary imaging screen for DUSP6 inhibitors that restore phospho-Erk in transfected HeLa cells, chemical complementation (AID 609;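 active means compounds giving at least 50% inhibition in the cell-based MKP-3 phosphatase rescue imaging test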;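 on inhibition: phospho-Erk level distribution per well compared with pooled transfected vehicle control wells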); details: HeLa MKP-3 transfected, phospho-Erk imaging KS statistic, at 10 µM, cells stimulated with TPA for 15 min
[5] = target: Dual specificity protein phosphatase 6 (Homo sapiens) (UniProt Q16828); test: as above; details: HeLa MKP-3 transfected, phospho-Erk imaging KS statistic; at 10 µM; stronger effect = higher value; cells stimulated with TPA for 15 min
[6] = target: Voltage-gated potassium channel subunit beta-2 (Rattus norvegicus) (UniProt P62483); test: inhibitors of rat Kvbeta2 reductase activity – biochemical, NADPH fluorescence, primary screen (AID 622;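 active means fluorescence slope higher than the sample average by over 3 SD, cut at about -0.22 in these data, passing the limit was not always enough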;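 further: slope of raw intensity against log time taken from 70 to 1610 s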); details: recombinant KvBeta, 4-cyanobenzaldehyde reduction, at 10 µM, stronger effect = higher value
[7] = target: Voltage-gated potassium channel subunit beta-2 (Rattus norvegicus) (UniProt P62483); test: enhancers of rat Kvbeta2 NADPH turnover – biochemical, NADPH fluorescence, primary screen (AID 623;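 active means NADPH fluorescence slope more negative than the mean of all samples by about 3 SD, 99.7% confidence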;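 further: fluorescence intensity change per second fitted from 20 to 320 s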); details: Recombinant KvBeta, NADPH fluorescence decrease slope, 10 min; at 10 µM; stronger effect = lower value
[8] = target: Alpha-2C adrenergic receptor (Homo sapiens) (UniProt P18825); test: compounds altering alpha2C-coupled GIRK flux – cell-based, HEK293 alpha2C/GIRK1/2, thallium flux, primary screen (AID 624;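 active means fluorescence slope after compound addition differing from the mean of all screened samples at 99.7% confidence, in either direction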;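 further: slope of fluorescence ratio to pre-addition baseline per second over 15 to 24 s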); details: thallium flux BTC fluorescence, at 10 µM, actives lie on both sides
[9] = inhibitors of larval lipid processing in zebrafish, primary screen, whole organism, PED6 fluorescence, gall bladder and intestine (AID 686;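 active means a full or partial loss of lipid-probe fluorescence in the fish gall bladder, intestine or both, judged by eye; inactive means no fluorescence loss, or compound toxic to the fish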;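 further: larvae 5 to 7 days old with five fish per well; signal comes from phospholipase A2 cleavage of quenched PED6 carried via bile; overnight exposure to compound and PED6 before scoring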); details: Zebrafish larvae PED6 lipid processing, fluorescence scoring; screened at 20 µM (by protocol)
[10] = loss of swimming-algae plug formation – whole organism, Chlamydomonas reinhardtii, WT vs cilia-less mutant, absorbance, 96-well, primary screen (AID 463189); details: Chlamydomonas reinhardtii gravitaxis, OD600 absorbance, 2 days; at 10 µM; stronger effect = higher value;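 further: 0% = wild type cc124 cells in DMSO and 100% = ciliumless bld1 mutant cells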
[11] = blockers of RIG-like receptor reporter activation – cell-based, Sendai virus stimulus, luciferase, 10K MLSCN set, TLR/RLR signaling modifier project, primary screen (AID 602276;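 active means inhibition at or above 50% at 10 µM; inactive means inhibition below 50%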;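 further: firefly luciferase from ISG56 promoter only with Renilla not read in this screen; 0% = Sendai virus plus DMSO and 100% = medium plus DMSO without virus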); details: HEK293 RL24 IRF3 luciferase reporter, at 10 µM, stronger effect = higher value
[12] = TLR3 IRF3 reporter activation blockers – cell-based, poly I:C stimulus, luciferase, 10K MLSCN set, primary screen (AID 602277;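 active means inhibition of the reporter signal at or above 50%; inactive means inhibition below 50%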); details: HEK293-TLR3 RL24 IRF3 luciferase reporter, at 10 µM, stronger effect = higher value
[13] = measured here: cell density z-score
[14] = measured here: nuclear c-Myc green intensity z-score
[15] = measured here: nuclear pErk red intensity z-score, stronger effect = higher value

Dual specificity protein phosphatase 6 (Homo sapiens), sequence (Q16828 whole entry, looked up): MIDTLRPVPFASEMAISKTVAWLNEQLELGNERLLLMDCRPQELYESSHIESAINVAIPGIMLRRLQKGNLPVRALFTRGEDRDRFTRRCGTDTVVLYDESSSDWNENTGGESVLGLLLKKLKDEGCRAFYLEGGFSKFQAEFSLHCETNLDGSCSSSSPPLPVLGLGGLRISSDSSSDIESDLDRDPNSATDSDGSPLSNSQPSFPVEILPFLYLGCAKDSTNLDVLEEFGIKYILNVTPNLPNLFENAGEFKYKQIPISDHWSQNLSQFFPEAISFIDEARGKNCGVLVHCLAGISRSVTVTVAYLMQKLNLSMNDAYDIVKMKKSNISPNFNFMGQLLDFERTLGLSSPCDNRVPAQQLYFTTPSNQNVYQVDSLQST
Voltage-gated potassium channel subunit beta-2 (Rattus norvegicus), sequence (P62483 whole entry, looked up): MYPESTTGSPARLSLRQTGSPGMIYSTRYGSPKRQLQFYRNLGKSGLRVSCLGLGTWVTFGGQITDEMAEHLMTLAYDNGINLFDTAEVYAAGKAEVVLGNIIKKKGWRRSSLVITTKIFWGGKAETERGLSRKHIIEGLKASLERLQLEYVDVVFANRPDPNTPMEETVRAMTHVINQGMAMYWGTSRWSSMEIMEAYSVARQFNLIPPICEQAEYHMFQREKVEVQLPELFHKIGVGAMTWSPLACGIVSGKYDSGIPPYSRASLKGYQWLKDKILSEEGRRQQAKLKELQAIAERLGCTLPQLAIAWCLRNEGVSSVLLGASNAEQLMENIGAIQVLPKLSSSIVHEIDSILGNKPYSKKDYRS
Alpha-2C adrenergic receptor (Homo sapiens), sequence (P18825 whole entry, looked up): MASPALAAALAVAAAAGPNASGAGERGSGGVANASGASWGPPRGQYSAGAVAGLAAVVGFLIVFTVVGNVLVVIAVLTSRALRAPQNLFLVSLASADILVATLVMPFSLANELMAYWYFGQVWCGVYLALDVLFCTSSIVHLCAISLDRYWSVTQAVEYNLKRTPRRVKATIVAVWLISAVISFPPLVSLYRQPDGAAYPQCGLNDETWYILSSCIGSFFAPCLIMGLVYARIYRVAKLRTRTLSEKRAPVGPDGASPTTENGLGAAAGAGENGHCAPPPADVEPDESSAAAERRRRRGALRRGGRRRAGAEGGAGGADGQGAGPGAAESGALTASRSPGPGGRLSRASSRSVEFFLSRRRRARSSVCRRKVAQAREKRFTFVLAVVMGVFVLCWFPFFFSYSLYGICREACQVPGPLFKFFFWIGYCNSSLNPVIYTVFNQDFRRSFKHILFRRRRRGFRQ

SMILES	cell count [1]	inhibition [1]	inhibition of aggregation [2]	nuclei count [2] [%]	inhibition [3]	nuclei count [3] [%]	z-score [4, 13]	z-score [4, 14]	z-score [4, 15]	inhibition [5]	fluorescence slope [6]	NADPH fluorescence slope [7]	slope [8]	outcome [9]	inhibition [10]	inhibition [11]	inhibition [12]
COC(=O)CCC(=O)CN	462	-0.2% (inactive)	0.3% (inactive)	95.2	-32.6% (inactive)	108	-0.857	0.817	-0.467	14.6% (inactive)	-0.446 (inactive)	-6.5e-05 (inactive)	0.00417 (inactive)	inactive	-6.73% (inactive)	5.54% (inactive)	25.1% (inactive)
Cn1c(=O)c2c3c(sc2n2c(SCc4ccccc4)nnc12)CCCC3	550	-5.3% (inactive)	1.8% (inactive)	103	-44% (inactive)	99.3	-0.0166	-0.0898	-0.287	4.37% (inactive)	-0.371 (inactive)	-1.7e-05 (inactive)	0.00552 (inactive)	inactive	32.4% (inactive)	-3.8% (inactive)	97.9% (active)
CCCCCC(=O)N1CC2(CC)CN(C(=O)CCCCC)CC(CC)(C1)C2=O	548	4.4% (inactive)	26.5% (inactive)	90	-77.8% (inactive)	117	0.465	-0.132	-0.254	7.42% (inactive)	-0.308 (inactive)	-9.9e-07 (inactive)	0.00431 (inactive)	inactive	22.6% (inactive)	3.77% (inactive)	34.5% (inactive)
CC(NCCC(c1ccccc1)c1ccccc1)c1ccccc1 (configuration not stated)	619	-0.2% (inactive)	22.8% (inactive)	104	-24.4% (inactive)	113	1.32	-0.571	-1.03	13.3% (inactive)	-0.492 (inactive)	-8.5e-06 (inactive)	0.00284 (inactive)	inactive	59.1% (active)	28.7% (inactive)	22.8% (inactive)
Cn1nnc2c(sc3nc(N4CCOCC4)c4c(c32)CCCC4)c1=O	611	-5.6% (inactive)	21.6% (inactive)	109	-120% (inactive)	114	3.22	-0.738	-2.88	28.6% (inactive)	-0.348 (inactive)	-2.4e-05 (inactive)	0.00477 (inactive)	inactive	-8.88% (inactive)	-5.47% (inactive)	-2.11% (inactive)
COc1ccc(C2CC(=O)C(C=NCCN3CCOCC3)=C(O)C2)cc1 (configuration not stated)	379	-8.5% (inactive)	0.1% (inactive)	106	-118% (inactive)	138	0.329	0.663	-0.587	-5.62% (inactive)	-0.354 (inactive)	9.4e-06 (inactive)	0.00492 (inactive)	inactive	7.09% (inactive)	14.9% (inactive)	20.5% (inactive)
CCOC(=O)CSC1=C(C#N)C(=O)NC2(CCCCC2)S1	580	-10.9% (inactive)	-5.9% (inactive)	108	-43.8% (inactive)	131	-1.03	0.989	0.0798	-7.86% (inactive)	-0.497 (inactive)	-4.9e-05 (inactive)	0.00597 (inactive)	inactive	-1.64% (inactive)	8.53% (inactive)	100% (active)
COc1ccc2cnn(-c3ccccc3C)c(=O)c2c1OC	613	-6.2% (inactive)	1.9% (inactive)	116	-124% (inactive)	157	0.481	0.125	1.16	-6.48% (inactive)	-0.372 (inactive)	-3.7e-05 (inactive)	0.00535 (inactive)	inactive	9.21% (inactive)	9.25% (inactive)	5.14% (inactive)
C[C@H]1C[C@@H]2[C@H]([C@@H](O)C[C@@]3(C)[C@H]2CC[C@]3(O)C(=O)CO)[C@@]2(C)C=CC(=O)C=C12	665	-3.7% (inactive)	10.3% (inactive)	101	-77.5% (inactive)	120	1.04	0.95	0.348	7.39% (inactive)	-0.512 (inactive)	-7.2e-05 (inactive)	0.00539 (inactive)	inactive	7.13% (inactive)	11.3% (inactive)	36.5% (inactive)
CC(=O)OCC(=O)[C@@]12OC(C)(C)O[C@@H]1C[C@H]1[C@@H]3C[C@H](F)C4=CC(=O)C=C[C@]4(C)[C@@]3(F)[C@@H](O)C[C@@]12C	518	-0.9% (inactive)	2% (inactive)	53.2	-73.2% (inactive)	104	-0.49	-0.238	-0.0296	-2.46% (inactive)	-0.449 (inactive)	-7.8e-05 (inactive)	0.00478 (inactive)	inactive	-12.6% (inactive)	5.9% (inactive)	40.3% (inactive)
N#C/C(=C\c1ccc(O)c(O)c1)C(=O)NCCCc1ccccc1	629	3.7% (inactive)	-14.6% (inactive)	98.2	-94.6% (inactive)	131	1.89	0.253	-0.466	16.8% (inactive)	-0.49 (inactive)	-5.4e-05 (inactive)	0.00485 (inactive)	inactive	2.27% (inactive) and -1.78% (inactive)	-14.9% (inactive)	-17.2% (inactive)
